We go through one molecule from PubChem BioAssay (NCATS).

SMILES strings stand for the structures. Where “and” joins values, the source holds several entries; their conditions need not be identical. Equal values may be shown once. Inconclusive results are not listed. Calls of active or inactive are those of the source. Unless noted, the call rests on the fitted dose curve.

Assay [1] can be described thus: Cell Viability - LYMP2-006 (AID 978; active means well fitted cell-killing curve with a large enough effect; further: series mostly up to about 92 µM; on the % scale 0 is the no-effect control and ±100 the full control effect; nearly all actives have a fitted effect of over 60% in size). The method, boiled down:
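Potency values are Hill-fit AC50s for decreases in intracellular ATP (CellTiter-Glo luminescence). LYMP2-006 lymphoblastoid cells, 2500 per well, were exposed to compound in complete culture medium for 24 hr at 37 C.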

A short description of assay [2]: Cell Viability - LYMP2-007 (AID 979; active means well fitted cell-killing curve with a large enough effect;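 further: cells exposed to compound for 24 h before reading; 0% = DMSO only and the negative end = 92 µM tetraoctylammonium bromide; nearly all actives have a fitted effect of over 60% in size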). The method, boiled down:
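AC50 values come from Hill-equation fits of luminescent intracellular ATP (CellTiter-Glo, 30 min, room temperature) following 24 h compound exposure at 37 C. Cells: LYMP2-007 lymphoblastoid line, 2500 per well, in complete culture medium.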

The nature of assay [3]: Cell Viability - LYMP2-010 (AID 981; active means well fitted cell-killing curve with a large enough effect; further: on the % scale 0 is the no-effect control and ±100 the full control effect; nearly all actives have a fitted effect of over 55% in size). A digest of the protocol:
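CellTiter-Glo ATP luminescence measured cytotoxicity after 24 h compound exposure at 37 C. LYMP2-010 cells were seeded at 2500/well, with tetraoctylammonium bromide as control; concentration-response curves gave AC50 values by the Hill equation.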

Assay [4] can be described thus: Cell Viability - LYMP2-012 (AID 982; active means well fitted cell-killing curve with a large enough effect;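 further: cellular ATP by luciferase luminescence where a drop means cytotoxicity; cells exposed to compound for one day before reading; 0% = DMSO only and full loss = 92 µM tetraoctylammonium bromide; nearly all actives have a fitted effect of over 55% in size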).
The nature of assay [5]: Cell Viability - LYMP2-014 (AID 983; active means well fitted cell-killing curve with a large enough effect;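 further: series mostly up to about 92 µM; plate controls were DMSO only for no effect and 92 µM tetraoctylammonium bromide for full effect; nearly all actives have a fitted effect of over 50% in size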). A digest of the protocol:
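Intracellular ATP loss, read by luciferase luminescence, measures acute cytotoxicity after 24 h compound exposure of lymphoblastoid LYMP2-014 cells (2500/well, 37 C). Concentration-response data fitted to the Hill equation for AC50.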

Assay [6] can be described thus: Cell Viability - LYMP2-018 (AID 985; active means well fitted cell-killing curve with a large enough effect;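 further: plate controls were DMSO only for no effect and tetraoctylammonium bromide at 92 µM for full effect; nearly all actives have a fitted effect of over 50% in size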). The method, boiled down:
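Viability read as CellTiter-Glo luminescence (cellular ATP) after 24 hr compound exposure at 37 C of 2500 LYMP2-018 lymphoblastoid cells/well, pre-plated 5 hr. Hill-equation modelling gave AC50.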

The nature of assay [7]: Cell Viability - LYMP2-020 (AID 986; active means well fitted cell-killing curve with a large enough effect;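 further: series mostly up to about 92 µM; plate controls were DMSO only for no effect and tetraoctylammonium bromide at 92 µM for full effect; nearly all actives have a fitted effect of over 55% in size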). The method, boiled down:
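Cytotoxicity in qHTS format: luminescent ATP readout from CellTiter-Glo after 24 h compound exposure at 37 C in complete medium. LYMP2-020 lymphoblastoid cells were seeded at 2500/well; concentration-response data fitted to the Hill equation for AC50.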

Assay [8] can be described thus: Cell Viability - LYMP2-024 (AID 988; active means well fitted cell-killing curve with a large enough effect;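 further: plate controls were DMSO only for no effect and 92 µM tetraoctylammonium bromide for full effect; nearly all actives have a fitted effect of over 60% in size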). The method, boiled down:
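Cytotoxicity was taken as a decrease in ATP (CellTiter-Glo luminescence) after 24 hr compound exposure at 37 C of LYMP2-024 lymphoblastoid cells, 2500 cells/well. Concentration-response data were fitted to the Hill equation to give AC50.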

Assay [9] is described as follows: Cell Viability - LYMP2-026 (AID 989; active means well fitted cell-killing curve with a large enough effect; further: on the % scale 0 is the no-effect control and ±100 the full control effect; nearly all actives have a fitted effect of over 50% in size). A digest of the protocol:
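Cytotoxicity read as ATP-dependent luminescence (CellTiter-Glo, 30 min room temperature) after 24 h compound treatment at 37 C. LYMP2-026 lymphoblastoid line seeded at 2500 cells/well; AC50 derived by standard Hill equation.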

The nature of assay [10]: Cell Viability - LYMP1-002 - Assay at 24 hr (AID 993; active means well fitted cell-killing curve with a large enough effect; further: on the % scale 0 is the no-effect control and ±100 the full control effect). A digest of the protocol: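 qHTS cytotoxicity at 24 h: CellTiter-Glo ATP luminescence in lymphoblastoid line LYMP1-002 incubated with compound at 37 °C. Concentration-response modeled with the Hill equation for AC50; tetraoctylammonium bromide served as positive control.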
Assay [11] can be described thus: Cell Viability - LYMP1-002 - Assay at 40 hr (AID 994; active means well fitted cell-killing curve with a large enough effect;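 further: 0% = DMSO only and full inhibition = 92 µM tetraoctylammonium bromide; nearly all actives have a fitted effect of over 60% in size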). A digest of the protocol:
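Cytotoxicity was read as loss of cellular ATP (CellTiter-Glo luminescence) after 40 hr compound exposure at 37 C of 2500 LYMP1-002 lymphoblastoid cells per well. Concentration-response data were fitted with the standard Hill equation to give AC50.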

The nature of assay [12]: qHTS Assay for Identification of Small Molecule Inducers of Hypoxia Response (AID 2120; active means well fitted curve in the direction sought with a large enough effect in the signal ratio, with a control signal flat, not every such curve was filed as active; the % refers to the signal ratio; further: 0% is about no effect). The method, boiled down:
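Reporter induction read as the CCF4 blue/green (460nm/530nm) emission ratio after 2.5 h dye loading at room temperature. ME-180 HRE-beta-lactamase cells received titrated compounds for 17 h at 37 degrees Celsius; AC50 values derived.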

Assay [13] addresses Estrogen receptor (Homo sapiens) (UniProt P03372). Kind of assay: qHTS assay for small molecule antagonists of estrogen receptor alpha signaling (AID 588513; active means well fitted curve in the direction sought with a large enough effect in the signal ratio, with a control signal flat, not every such curve was filed as active; the % refers to the signal ratio; further: on the % scale 0 is the no-effect control and ±100 the full control effect). A digest of the protocol:
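Antagonist mode: inhibition of 0.5 nM 17-beta-estradiol-driven beta-lactamase reporter in HEK 293 ER-alpha-UAS-bla cells, 18 h at 37C, CCF4 readout after 2 h at RT. Normalised to estradiol and DMSO; titration fitted to Hill.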
In general terms: Quantitative high-throughput screening tests each substance at several concentrations.

The target is the same in assay [14]. Kind of assay: qHTS assay for small molecule agonists of estrogen receptor alpha signaling (AID 588514).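 Further: 0% = vehicle only and 100% = reference agonist; nearly all actives have a fitted effect of over 70% in size.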 The method, boiled down: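 EC50 and efficacy came from Hill fits of beta-lactamase reporter signal (CCF4 dye, 2 h at room temperature) scaled between DMSO and 20 nM 17-beta-estradiol. Agonist mode: HEK293 ER-alpha-UAS-bla cells in charcoal/dextran-stripped serum medium, 18 h compound exposure at 37 C.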

Assay [15] addresses Bile acid receptor (Homo sapiens) (UniProt Q96RI1). Kind of assay: qHTS assay for small molecule antagonists of farnesoid X receptor signaling (AID 588526). Further: on the % scale 0 is the no-effect control and ±100 the full control effect. The method, boiled down: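 Antagonist mode: titrated compounds tested against chenodeoxycholic acid stimulation (normalized to 50 uM CDCA and DMSO) in GeneBLAzer HEK293T cells for 16 h. Beta-lactamase read by CCF4 fluorescence; IC50 from Hill fits.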

Assay [16] has the same target. Kind of assay: qHTS assay for small molecule agonists of farnesoid X receptor signaling (AID 588527).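 Further: series mostly up to about 77 µM; 0% = vehicle basal and 100% = reference agonist.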 Conditions: HEK293T FXR-UAS-bla, beta-lactamase ratio, 16 h; activation: stronger effect = higher value. The method, boiled down:
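Read-out: beta-lactamase reporter fluorescence with CCF4 substrate in GeneBLAzer FXR-UAS-bla HEK293T cells, after 16 h compound exposure at 37 C. Response scaled between DMSO basal (0%) and chenodeoxycholic acid at 100 uM (100%).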

The target in assay [17] is Glucocorticoid receptor (Homo sapiens) (UniProt P04150). Kind of assay: qHTS assay for small molecule antagonists of glucocorticoid receptor signaling (AID 588533; active means well fitted inhibition curve with a large enough effect in the signal ratio, with a control signal flat, not every such curve was filed as active; the % refers to the signal ratio; further: on the % scale 0 is the no-effect control and ±100 the full control effect). The method, boiled down: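 Antagonist-mode qHTS: compound titrations added to GRE-bla HeLa cells, then dexamethasone 2 nM final; 18 h, 37 C. CCF4 FRET fluorescence normalized to dexamethasone and DMSO; IC50 from Hill fit.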

Assay [18] addresses Peroxisome proliferator-activated receptor gamma (Homo sapiens) (UniProt P37231). Kind of assay: qHTS assay for small molecule antagonists of peroxisome proliferator-activated receptor gamma signaling (AID 588537; active means well fitted inhibition curve with a large enough effect in the signal ratio, with a control signal flat, not every such curve was filed as active; the % refers to the signal ratio;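 further: reporter cells co-stimulated with 50 nM rosiglitazone agonist during compound treatment; % of control where 0% means no effect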). A digest of the protocol: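 Fluorescence at 460 and 530 nm (405 nm excitation) reported beta-lactamase cleavage of CCF4 after 2 h room-temperature loading. HEK293 reporter cells in 1% charcoal/dextran-treated FBS had received compound and rosiglitazone for 16 h.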

In assay [19] the target is Vitamin D3 receptor (Homo sapiens) (UniProt P11473). Kind of assay: qHTS assay for small molecule antagonists of vitamin D receptor signaling (AID 588541). The method, boiled down:
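VDR-UAS-bla HEK293T cells in 2% charcoal-stripped FBS were stimulated with 1-alpha,25-dihydroxyvitamin D3 (3 nM final) plus compound for 16 h at 37 C. The beta-lactamase CCF4 readout was normalized to 50 nM agonist and DMSO, and Hill fits gave IC50.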

Assay [20] has the same target. Kind of assay: qHTS assay for small molecule agonists of vitamin D receptor signaling (AID 588543).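 Further: 0% = DMSO basal and 100% = reference agonist control.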 A digest of the protocol: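 Agonist-mode beta-lactamase reporter: HEK293T VDR-UAS-bla cells in charcoal-stripped 2% FBS, compound series 16 h 37 C, CCF4 2 h RT. EC50 from Hill fit, scaled against DMSO and 50 nM calcitriol control.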
The nature of assay [21]: qHTS assay for small molecule agonists of retinoid X receptor alpha signaling (AID 588544).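 On activation: 0% = DMSO basal wells and 100% = reference agonist.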 Conditions: HEK293T RXRa-UAS-bla, beta-lactamase reporter, 18 h; 530 nm emission.
For assay [22], the target named is Retinoic acid receptor RXR-alpha (Homo sapiens) (UniProt P19793). The assay is described as above.
Assay [23] deals with Thyroid hormone receptor beta (Homo sapiens) (UniProt P10828). Kind of assay: qHTS assay for small molecule agonists of thyroid hormone receptor beta signaling (AID 588545). The method, boiled down: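 HEK 293 TR-UAS-bla; agonist mode; 18 hrs, 37 C; CCF4, ex 405/em 460 and 530 nm; norm. T3 10 nM = 100%, DMSO = 0%; Hill fit → EC50, efficacy.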
Thyroid hormone receptor beta (Homo sapiens), sequence (P10828 whole entry, looked up): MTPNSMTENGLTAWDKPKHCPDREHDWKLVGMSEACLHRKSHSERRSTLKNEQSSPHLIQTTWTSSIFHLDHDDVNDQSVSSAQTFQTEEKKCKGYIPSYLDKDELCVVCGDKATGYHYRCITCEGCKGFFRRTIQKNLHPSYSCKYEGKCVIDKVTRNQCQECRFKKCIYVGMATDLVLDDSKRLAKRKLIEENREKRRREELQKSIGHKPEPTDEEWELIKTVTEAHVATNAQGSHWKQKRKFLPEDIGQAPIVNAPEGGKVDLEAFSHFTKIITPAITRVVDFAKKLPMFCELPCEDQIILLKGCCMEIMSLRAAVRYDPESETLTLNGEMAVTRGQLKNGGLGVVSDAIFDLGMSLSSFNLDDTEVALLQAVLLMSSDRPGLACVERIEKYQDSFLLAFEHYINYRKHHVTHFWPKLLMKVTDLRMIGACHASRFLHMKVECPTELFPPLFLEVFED

Bile acid receptor (Homo sapiens), sequence (Q96RI1 whole entry, looked up): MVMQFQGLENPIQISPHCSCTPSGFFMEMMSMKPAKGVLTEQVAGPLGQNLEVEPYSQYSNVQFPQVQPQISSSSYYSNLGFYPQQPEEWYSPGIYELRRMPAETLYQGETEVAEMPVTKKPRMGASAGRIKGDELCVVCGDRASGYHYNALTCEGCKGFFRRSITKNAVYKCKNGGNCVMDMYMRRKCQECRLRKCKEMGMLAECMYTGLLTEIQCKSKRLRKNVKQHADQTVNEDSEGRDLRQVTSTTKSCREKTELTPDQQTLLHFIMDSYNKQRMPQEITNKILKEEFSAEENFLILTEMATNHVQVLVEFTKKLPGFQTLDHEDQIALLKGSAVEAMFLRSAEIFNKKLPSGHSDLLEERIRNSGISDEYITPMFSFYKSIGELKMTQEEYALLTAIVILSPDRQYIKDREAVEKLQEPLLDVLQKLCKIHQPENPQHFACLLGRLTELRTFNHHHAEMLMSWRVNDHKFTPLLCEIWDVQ
Estrogen receptor (Homo sapiens), sequence (P03372 whole entry, looked up): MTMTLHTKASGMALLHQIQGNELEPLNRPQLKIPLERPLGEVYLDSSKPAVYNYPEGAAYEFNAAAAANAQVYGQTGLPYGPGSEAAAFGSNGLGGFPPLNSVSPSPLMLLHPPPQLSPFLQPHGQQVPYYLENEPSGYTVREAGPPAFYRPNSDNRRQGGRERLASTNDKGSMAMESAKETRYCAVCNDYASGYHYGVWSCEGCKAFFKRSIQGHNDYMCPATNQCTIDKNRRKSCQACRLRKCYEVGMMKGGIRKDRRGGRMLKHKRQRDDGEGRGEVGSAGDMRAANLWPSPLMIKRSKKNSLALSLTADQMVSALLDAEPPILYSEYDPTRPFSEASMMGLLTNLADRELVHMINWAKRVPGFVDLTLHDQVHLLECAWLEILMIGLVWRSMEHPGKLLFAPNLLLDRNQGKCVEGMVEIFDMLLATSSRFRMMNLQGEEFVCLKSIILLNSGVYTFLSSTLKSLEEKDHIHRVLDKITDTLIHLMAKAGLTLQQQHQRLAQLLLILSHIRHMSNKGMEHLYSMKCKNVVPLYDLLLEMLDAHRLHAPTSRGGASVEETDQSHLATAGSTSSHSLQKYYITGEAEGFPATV
Vitamin D3 receptor (Homo sapiens), sequence (P11473 whole entry, looked up): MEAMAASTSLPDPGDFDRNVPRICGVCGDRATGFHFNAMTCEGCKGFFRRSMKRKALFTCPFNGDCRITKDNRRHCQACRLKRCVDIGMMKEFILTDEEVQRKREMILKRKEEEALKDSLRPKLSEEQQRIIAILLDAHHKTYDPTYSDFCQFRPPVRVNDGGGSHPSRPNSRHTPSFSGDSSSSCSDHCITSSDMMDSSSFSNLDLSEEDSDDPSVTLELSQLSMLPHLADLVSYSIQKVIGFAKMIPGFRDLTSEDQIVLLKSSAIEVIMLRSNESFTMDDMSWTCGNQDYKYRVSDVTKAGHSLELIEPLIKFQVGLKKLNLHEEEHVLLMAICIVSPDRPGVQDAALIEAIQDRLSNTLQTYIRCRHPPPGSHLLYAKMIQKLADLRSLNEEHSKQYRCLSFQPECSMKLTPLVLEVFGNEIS
Glucocorticoid receptor (Homo sapiens), sequence (P04150 whole entry, looked up): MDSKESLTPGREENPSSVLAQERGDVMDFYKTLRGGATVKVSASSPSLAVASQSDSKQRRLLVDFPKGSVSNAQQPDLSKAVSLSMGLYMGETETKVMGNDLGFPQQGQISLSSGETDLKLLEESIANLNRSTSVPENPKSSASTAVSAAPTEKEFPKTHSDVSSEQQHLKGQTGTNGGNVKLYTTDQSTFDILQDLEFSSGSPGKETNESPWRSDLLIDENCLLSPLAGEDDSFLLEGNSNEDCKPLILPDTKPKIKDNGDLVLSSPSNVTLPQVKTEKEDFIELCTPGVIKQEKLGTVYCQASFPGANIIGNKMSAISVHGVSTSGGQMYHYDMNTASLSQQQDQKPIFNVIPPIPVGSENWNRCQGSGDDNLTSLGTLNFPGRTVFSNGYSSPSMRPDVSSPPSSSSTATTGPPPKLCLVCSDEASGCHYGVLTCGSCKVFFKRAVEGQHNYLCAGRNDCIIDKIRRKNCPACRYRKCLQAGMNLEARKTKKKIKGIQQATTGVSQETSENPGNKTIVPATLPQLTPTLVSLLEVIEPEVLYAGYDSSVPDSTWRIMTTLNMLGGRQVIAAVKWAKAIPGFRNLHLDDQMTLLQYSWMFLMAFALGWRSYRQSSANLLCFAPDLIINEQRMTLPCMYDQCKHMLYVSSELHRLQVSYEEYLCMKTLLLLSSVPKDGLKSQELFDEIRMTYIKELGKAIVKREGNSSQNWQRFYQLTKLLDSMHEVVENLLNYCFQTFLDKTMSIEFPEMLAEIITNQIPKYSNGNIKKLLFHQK
Peroxisome proliferator-activated receptor gamma (Homo sapiens), sequence (P37231 whole entry, looked up): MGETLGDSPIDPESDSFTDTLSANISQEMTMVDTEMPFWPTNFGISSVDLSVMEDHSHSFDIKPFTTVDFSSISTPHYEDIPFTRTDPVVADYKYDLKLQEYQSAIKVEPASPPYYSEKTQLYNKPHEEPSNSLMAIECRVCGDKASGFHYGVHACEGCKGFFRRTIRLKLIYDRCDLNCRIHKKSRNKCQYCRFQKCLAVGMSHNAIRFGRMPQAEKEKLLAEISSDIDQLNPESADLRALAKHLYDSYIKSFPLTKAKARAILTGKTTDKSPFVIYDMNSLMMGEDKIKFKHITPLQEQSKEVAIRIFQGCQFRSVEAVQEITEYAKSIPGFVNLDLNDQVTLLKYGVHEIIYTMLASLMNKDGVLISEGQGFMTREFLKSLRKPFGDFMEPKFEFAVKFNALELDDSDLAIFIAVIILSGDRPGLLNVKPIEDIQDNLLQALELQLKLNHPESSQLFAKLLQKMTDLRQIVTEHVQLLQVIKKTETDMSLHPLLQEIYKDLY
Retinoic acid receptor RXR-alpha (Homo sapiens), sequence (P19793 whole entry, looked up): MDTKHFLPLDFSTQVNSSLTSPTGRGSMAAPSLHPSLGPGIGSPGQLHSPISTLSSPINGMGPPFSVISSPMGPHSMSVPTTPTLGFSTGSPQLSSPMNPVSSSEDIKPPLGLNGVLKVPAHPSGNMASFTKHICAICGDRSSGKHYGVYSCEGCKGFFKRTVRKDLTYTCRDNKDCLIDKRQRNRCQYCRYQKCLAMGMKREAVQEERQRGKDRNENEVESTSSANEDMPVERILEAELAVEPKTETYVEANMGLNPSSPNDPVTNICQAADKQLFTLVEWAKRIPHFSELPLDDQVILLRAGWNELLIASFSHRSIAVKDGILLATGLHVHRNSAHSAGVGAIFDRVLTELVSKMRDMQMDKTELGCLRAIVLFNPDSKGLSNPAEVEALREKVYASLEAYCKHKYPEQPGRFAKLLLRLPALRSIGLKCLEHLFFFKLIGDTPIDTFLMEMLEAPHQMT

Consider `COC(=O)c1ccccc1C(=O)OC`, for which the molecule was called inactive in assay [1], in assay [2], in assay [4], in assay [5], in [6] and in [7]. Besides, the outcome in assay [8], in assay [9], in assay [10], in [12], in [19] and in assay [22] was inactive. The Potency result in assay [3], in [11], in assay [13], in assay [14], in assay [15] and in [17] was “inactive” in each case. Further, the Potency entry in assay [18], in assay [20] and in assay [23] was “inactive” throughout. Besides, the activation in assay [16] is -0.299% (inactive) and -2.92% (inactive). The max response in assay [21] is -8.66%.
